About 83,000 compounds went through this panel and 20% of them were active in at least one assay; those are over-represented in the sample as a whole.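 Single-dose data. Exposure time 48 hours. Values below 10 considered active.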 The source made the active and inactive calls.

The first test relates to A549/ATCC NSCLC. As to the kind of experiment: NCI-60 one-dose screen, 48 h (100 = growth as untreated, 0 = no growth, -100 = all killed). As to conditions: 10 µM.
`O=C(Nc1ccc(I)cc1F)c1cc(-c2ccc(F)cc2F)ccc1O`: the growth was 9.86% (active).

With `CN1CCN(c2ccc(C(=O)/C=C/c3ccc(C#N)cc3)cc2)CC1`, the growth was 76.3% (inactive).

In the case of `Cc1ccc([N+](=O)[O-])c(C(=O)Nc2ccc(-c3ccc4c(c3)NC(=O)/C4=C\c3ccc[nH]3)cc2)c1`, the growth was 47% (inactive).

Take `CN1CCO/C1=C(/NC(=O)c1ccc(Cl)cc1)[P+](c1ccccc1)(c1ccccc1)c1ccccc1`: the growth is 102% (inactive).

Consider `CNCc1cccc2c1OCCCCCC[C@@](C)(O)CC1(CC1)S(=O)(=O)c1ccc(cc1)-c1cnc(N)c(n1)C(=O)N2`, for which the growth was -79.5% (active).

With `Cc1cccc(NC(=O)CSc2nc3ccc(F)cc3c(=O)n2-c2ccc(Cl)cc2)c1C`, the growth was 72.5% (inactive).

As for `CC(=O)OC[C@@]1(C)C2CC[C@]3(C)C(CC=C4C5CC(C)(C)CC[C@]5(C(=O)Nc5ccccc5)CC[C@]43C)[C@@]2(C)C[C@@H](OC(C)=O)[C@@H]1OC(C)=O` (some centres undefined), the growth is 39.6% (inactive).

As to `CC1=C2C(=C[C@@](C)(COCOCCCl)[C@@H]2O)C(=O)[C@](C)(O)C12CC2`, the growth is -1.86% (active).

As for `CCN1CCN(Cc2ccc(NC(=O)c3cccc(-n4cc(-c5ccc(NC(C)=O)nc5)nn4)c3)cc2C(F)(F)F)CC1`, the growth was 96.4% (inactive).

With `O=C(c1ccc(O)cc1)C1[C@H](c2ccc(Br)cc2)[C@@H](c2ccccc2)NC12C(=O)Nc1ccccc12` (some centres undefined), the growth was 29.5% (inactive).

For the compound `Nc1nnc(-c2c[nH]c3ccc(F)cc23)c(-c2c[nH]c3ncccc23)n1`, the growth was 74% (inactive).

Take `O=C(c1ccc(Cl)cc1)C1[C@H](c2ccccc2Br)[C@@H](c2ccccc2)NC12C(=O)Nc1ccc(Cl)cc12` (some centres undefined): the growth was 19.8% (inactive).

With `Cc1ccc(NCC(=O)Nn2c(COc3ccccc3)nc3ccccc3c2=O)cc1`, the growth was 77.9% (inactive).

Turning to `NS(=O)(=O)c1ccc(N=Nc2c(O)n(CC(=O)Nc3ccccc3Br)c3ccccc23)cc1`, the growth was 19.8% (inactive).

As for `CN(C(=O)c1ccc(C(F)(F)F)cc1C(F)(F)F)c1sc2c(c1C#N)CCC(=O)C2`, the growth was 94.4% (inactive).

`CC(C)(C)Nc1nc2cc(Cl)c(Cl)cc2nc1S(C)(=O)=O`: the growth was 94.1% (inactive).

With `Cc1ccc(/C(N)=N/c2sc(-c3ccccc3)nc2-c2ccccc2)cc1`, the growth was 80.4% (inactive).

`O=c1cc(-c2ccccc2)oc2cc(OCCCNCc3ccccc3)cc(O)c12`: the growth is 26.2% (inactive).

Regarding `CCOC(=O)C1NN(c2ccc(S(N)(=O)=O)cc2)c2nc3nc(-c4cccs4)cc(-c4cccs4)c3c(=O)n21` (centres undefined), the growth is 90.9% (inactive).

Regarding `N#Cc1c(NC(=O)c2ccc(C(F)(F)F)cc2)sc2c1CCC(O)=C2`, the growth was 34.7% (inactive).

Turning to `COc1ccc2[nH]cc(/C=N/Nc3ccc(Br)cn3)c2c1`, the growth was 23% (inactive).

`Cc1cc(C(F)(F)F)ccc1C(=O)Nc1sc2c(c1C#N)CCC(=O)C2`: the growth was 30% (inactive).

For `Cc1ccc(F)cc1N/C=c1\s/c(=C(\C#N)C(=O)Nc2ccccc2)n(-c2ccccc2)c1=O`, the growth was 37.7% (inactive).

`CCCn1c(=O)c2[nH]c(-c3ccc(OCc4nc5ccc(C)cc5[nH]4)cc3)nc2n(CCC)c1=O`: the growth is 62.7% (inactive).

For `O=C(O)CCCCCCCCCCN1C(=O)/C(=C/c2cnc(-c3ccccc3)s2)SC1=S`, the growth is 46.1% (inactive).

Turning to `O=C1NC(=NC2CCCCCC2)N/C1=C\c1ccc2ncoc2c1`, the growth is 17% (inactive).

Take `COc1ccc2[nH]c(=O)c(CSc3cccc(N)c3)cc2c1`: the growth was 46.4% (inactive).

On to `O=C(c1ccc(Cl)cc1)C1[C@H](c2ccc(Br)cc2)[C@@H](c2ccccc2)NC12C(=O)Nc1ccc(Cl)cc12` (some centres undefined), for which the growth is -44% (active).

For `C=CC(=O)Nc1ccc(C(=O)/C=C/c2ccc(N(C)CCF)cc2)c(O)c1`, the growth was -60.7% (active).

Take `COc1cccc(/C=C2\N=C(C)N(CCc3ccc(S(N)(=O)=O)cc3)C2=O)c1`: the growth is 101% (inactive).

Regarding `N#Cc1c(NC(=O)c2ccc(C(F)(F)F)cc2)sc2c1CCC(=O)C2`, the growth was -41.9% (active).

Consider `COc1cc2oc(-c3cccc(C(=O)Nc4ccc(Cl)cc4)c3)cc(=O)c2c(OCCNC(=O)CNC(=O)OC(C)(C)C)c1OC`, for which the growth is 53.9% (inactive).

As to `Cc1ccc(C(=O)NNC(=O)CSc2nc3ccccc3c(=O)[nH]2)cc1`, the growth was 111% (inactive).

For `Brc1ccc(/C=N/Nc2ncnc3sc4c(c23)CCN(Cc2ccccc2)C4)cc1`, the growth was 74.2% (inactive).

Regarding `Cc1cc2nc3c4ccccc4n(CCO)c3nc2cc1C`, the growth was 97.6% (inactive).

In the case of `O=C1NC(=NC23CC4CC(CC(C4)C2)C3)N/C1=C\c1ccc2ncccc2n1`, the growth was 2.65% (active).

For `CN1CCN(Cc2ccc(C(=O)Nc3cccc(Nc4ccc5cc(O)ccc5n4)c3)cc2C(F)(F)F)CC1`, the growth is -11.5% (active).

In the next test the test system is 786-0 renal. The description is as above. The following applies: 10 µM.
Take `O=C(Nc1ccc(I)cc1F)c1cc(-c2ccc(F)cc2F)ccc1O`: the growth is 16.7% (inactive).

For `CN1CCN(c2ccc(C(=O)/C=C/c3ccc(C#N)cc3)cc2)CC1`, the growth is 73.5% (inactive).

Take `Cc1ccc([N+](=O)[O-])c(C(=O)Nc2ccc(-c3ccc4c(c3)NC(=O)/C4=C\c3ccc[nH]3)cc2)c1`: the growth is 61.6% (inactive).

With `CN1CCO/C1=C(/NC(=O)c1ccc(Cl)cc1)[P+](c1ccccc1)(c1ccccc1)c1ccccc1`, the growth is 103% (inactive).

Regarding `CNCc1cccc2c1OCCCCCC[C@@](C)(O)CC1(CC1)S(=O)(=O)c1ccc(cc1)-c1cnc(N)c(n1)C(=O)N2`, the growth was -82.9% (active).

In the case of `Cc1cccc(NC(=O)CSc2nc3ccc(F)cc3c(=O)n2-c2ccc(Cl)cc2)c1C`, the growth is 34.7% (inactive).

Consider `CC(=O)OC[C@@]1(C)C2CC[C@]3(C)C(CC=C4C5CC(C)(C)CC[C@]5(C(=O)Nc5ccccc5)CC[C@]43C)[C@@]2(C)C[C@@H](OC(C)=O)[C@@H]1OC(C)=O` (some centres undefined), for which the growth is 45.7% (inactive).

For the compound `CC1=C2C(=C[C@@](C)(COCOCCCl)[C@@H]2O)C(=O)[C@](C)(O)C12CC2`, the growth is -36.2% (active).

As to `CCN1CCN(Cc2ccc(NC(=O)c3cccc(-n4cc(-c5ccc(NC(C)=O)nc5)nn4)c3)cc2C(F)(F)F)CC1`, the growth is 58.5% (inactive).

Take `O=C(c1ccc(O)cc1)C1[C@H](c2ccc(Br)cc2)[C@@H](c2ccccc2)NC12C(=O)Nc1ccccc12` (some centres undefined): the growth was 16.3% (inactive).

As to `Nc1nnc(-c2c[nH]c3ccc(F)cc23)c(-c2c[nH]c3ncccc23)n1`, the growth is 44% (inactive).

Regarding `O=C(c1ccc(Cl)cc1)C1[C@H](c2ccccc2Br)[C@@H](c2ccccc2)NC12C(=O)Nc1ccc(Cl)cc12` (some centres undefined), the growth is 17.6% (inactive).

Regarding `Cc1ccc(NCC(=O)Nn2c(COc3ccccc3)nc3ccccc3c2=O)cc1`, the growth was 66.4% (inactive).

As to `NS(=O)(=O)c1ccc(N=Nc2c(O)n(CC(=O)Nc3ccccc3Br)c3ccccc23)cc1`, the growth is 20.1% (inactive).

Turning to `CN(C(=O)c1ccc(C(F)(F)F)cc1C(F)(F)F)c1sc2c(c1C#N)CCC(=O)C2`, the growth was 85.2% (inactive).

As for `CC(C)(C)Nc1nc2cc(Cl)c(Cl)cc2nc1S(C)(=O)=O`, the growth was 44% (inactive).

As to `Cc1ccc(/C(N)=N/c2sc(-c3ccccc3)nc2-c2ccccc2)cc1`, the growth is 76.7% (inactive).

Turning to `O=c1cc(-c2ccccc2)oc2cc(OCCCNCc3ccccc3)cc(O)c12`, the growth is -48% (active).

Regarding `CCOC(=O)C1NN(c2ccc(S(N)(=O)=O)cc2)c2nc3nc(-c4cccs4)cc(-c4cccs4)c3c(=O)n21` (centres undefined), the growth was 78.7% (inactive).

For the compound `N#Cc1c(NC(=O)c2ccc(C(F)(F)F)cc2)sc2c1CCC(O)=C2`, the growth was 53.3% (inactive).

On to `COc1ccc2[nH]cc(/C=N/Nc3ccc(Br)cn3)c2c1`, for which the growth is -3.93% (active).

Turning to `Cc1cc(C(F)(F)F)ccc1C(=O)Nc1sc2c(c1C#N)CCC(=O)C2`, the growth is 12.7% (inactive).

In the case of `Cc1ccc(F)cc1N/C=c1\s/c(=C(\C#N)C(=O)Nc2ccccc2)n(-c2ccccc2)c1=O`, the growth is 34.6% (inactive).

As for `CCCn1c(=O)c2[nH]c(-c3ccc(OCc4nc5ccc(C)cc5[nH]4)cc3)nc2n(CCC)c1=O`, the growth is -75.2% (active).

`O=C(O)CCCCCCCCCCN1C(=O)/C(=C/c2cnc(-c3ccccc3)s2)SC1=S`: the growth was 79.3% (inactive).

`O=C1NC(=NC2CCCCCC2)N/C1=C\c1ccc2ncoc2c1`: the growth is 40.6% (inactive).

For `COc1ccc2[nH]c(=O)c(CSc3cccc(N)c3)cc2c1`, the growth was 55% (inactive).

In the case of `O=C(c1ccc(Cl)cc1)C1[C@H](c2ccc(Br)cc2)[C@@H](c2ccccc2)NC12C(=O)Nc1ccc(Cl)cc12` (some centres undefined), the growth is -68% (active).

For `C=CC(=O)Nc1ccc(C(=O)/C=C/c2ccc(N(C)CCF)cc2)c(O)c1`, the growth was -42.2% (active).

On to `COc1cccc(/C=C2\N=C(C)N(CCc3ccc(S(N)(=O)=O)cc3)C2=O)c1`, for which the growth is 90.4% (inactive).

`N#Cc1c(NC(=O)c2ccc(C(F)(F)F)cc2)sc2c1CCC(=O)C2`: the growth is -8.91% (active).

Consider `COc1cc2oc(-c3cccc(C(=O)Nc4ccc(Cl)cc4)c3)cc(=O)c2c(OCCNC(=O)CNC(=O)OC(C)(C)C)c1OC`, for which the growth was 76.1% (inactive).

Regarding `Cc1ccc(C(=O)NNC(=O)CSc2nc3ccccc3c(=O)[nH]2)cc1`, the growth is 95.2% (inactive).

With `Brc1ccc(/C=N/Nc2ncnc3sc4c(c23)CCN(Cc2ccccc2)C4)cc1`, the growth is 48.5% (inactive).

On to `Cc1cc2nc3c4ccccc4n(CCO)c3nc2cc1C`, for which the growth was 12.1% (inactive).

Take `O=C1NC(=NC23CC4CC(CC(C4)C2)C3)N/C1=C\c1ccc2ncccc2n1`: the growth is 2.78% (active).

Take `CN1CCN(Cc2ccc(C(=O)Nc3cccc(Nc4ccc5cc(O)ccc5n4)c3)cc2C(F)(F)F)CC1`: the growth is -47% (active).
